The results in this text go back to PubChem BioAssay (Tox21).

The nature of experiment [1]: Nuclear factor erythroid 2-related factor 2/antioxidant responsive element (Nrf2/ARE) small molecule agonists: qHTS cell viability counter screen in human keratinocytes (AID 1919968; active means well fitted curve in the direction sought with a large enough effect in the repeat runs; an effect the other way counts as inactive or inconclusive; further: nearly all actives have a fitted effect of over 55% in size; further: potency means the concentration at half of the fitted maximal effect). The method, boiled down:
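KeratinoSens HaCaT cells, 1,500/well, preincubated 5 h, then exposed to compounds in DMSO for 23 h at 37 C/5% CO2. Viability read as CellTiter-Fluor fluorescence after 1 h, in the same wells as the ARE-luciferase read.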
In general terms: qHTS replaces the single test concentration by a dilution series.

Experiment [2] concerns the target Gonadotropin-releasing hormone receptor (Homo sapiens) (UniProt P30968). As to the kind of experiment: Human gonadotropin-releasing hormone receptor (GnRHR) small molecule agonists, calcium flux assay in GnRHR-HEK293 cells (AID 1920063). Further: nearly all actives have a fitted effect of over 35% in size. The method, boiled down: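 HEK293 cells stably expressing human GnRHR were dye-loaded for 1 h at 37 C. Compound was added in agonist mode and fluorescence (Ex/Em 480/540) recorded kinetically for 3 min. Fifteen concentrations, triplicates.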
A general note: A change in cytosolic calcium serves as a functional read-out for many receptors and channels.

The target of experiment [3] is KiSS-1 receptor (Homo sapiens) (UniProt Q969F8). As to the kind of experiment: Human kisspeptin (KISS1R) small molecule agonists, calcium flux assay in KISS1R-HEK293 cells (AID 1920064; active means well fitted curve in the direction sought with a large enough effect in the repeat runs; an effect the other way counts as inactive or inconclusive). In outline:
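HEK293 cells stably expressing human KISS1R were loaded with calcium dye for 1 h at 37 C, then given compound; fluorescence (Ex/Em 480/540) was read kinetically for 3 min. Fifteen concentrations, triplicate.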

Experiment [4] is described as follows: p53 small molecule agonists, cell-based qHTS assay with human liver microsomes (AID 1963577).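 Further: p53 response element beta-lactamase reporter cells with liver microsomes plus NADPH.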 The method, boiled down:
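p53RE-bla cells; 5 h settle, 37 C/5% CO2; cpd + HLM 0.5 mg/mL + NADPH 0.5 mg/mL (final); 16 h 37 C; LiveBLAzer 2 h RT dark; fluorescence readout.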

The nature of experiment [5]: p53 small molecule agonists, cell-based qHTS assay with rat liver microsomes (AID 1963578). In outline: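 Rat liver microsome activation: microsomes 0.5 mg/mL, NADPH 0.5 mg/mL final; p53RE-bla cells, 16 h 37 C; LiveBLAzer readout, 2 h RT dark.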
Experiment [6] in a line: p53 small molecule agonists, cell-based qHTS assay with human liver microsomes: qHTS cell viability counter screen (AID 1963579). Further: nearly all actives have a fitted effect of over 45% in size. Further: potency means the concentration at half of the fitted maximal effect. The method, boiled down: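 Luminescent CellTiter-Glo read-out, 30 min at room temperature, gauged cytotoxicity in p53RE-bla cells exposed 16 h at 37 C to DMSO-dissolved compounds with metabolic activation by human liver microsomes and NADPH, each 0.5 mg/mL final.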

Experiment [7] can be described thus: p53 small molecule agonists, cell-based qHTS assay with rat liver microsomes: qHTS cell viability counter screen (AID 1963580). Further: nearly all actives have a fitted effect of over 45% in size. In outline:
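p53RE-bla HCT-116 cells (4,000/well) rested 5 h at 37 C, then given Tox21 compounds in DMSO with rat liver microsomes (0.5 mg/mL final) plus NADPH (0.5 mg/mL final) for 16 h at 37 C. Viability read by CellTiter-Glo luminescence after 30 min at room temperature.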

Experiment [8] can be described thus: p53 small molecule agonists, cell-based qHTS assay: qHTS cell viability counter screen (AID 1963581). Further: nearly all actives have a fitted effect of over 45% in size. Further: potency means the concentration at half of the fitted maximal effect. In outline:
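p53RE-bla HCT-116 cells, compounds added 5 h after plating and incubated 16 h at 37 C. Cytotoxicity measured in the same wells as intracellular ATP by CellTiter-Glo luminescence after 30 min at room temperature.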

Experiment [9] can be described thus: p53 small molecule agonists, cell-based qHTS assay (AID 1963582; active means well fitted activation curve with a large enough effect in the signal ratio in the repeat runs, not every such curve was filed as active; the % refers to the signal ratio). In outline: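 p53RE-bla reporter cells, compounds added in DMSO after 5 h plating, incubated 16 h at 37 C. Beta-lactamase read via 2 h room-temperature LiveBLAzer B/G FRET substrate, fluorescence intensity.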
Experiment [10] concerns the target Muscarinic acetylcholine receptor M1 (Homo sapiens) (UniProt P11229). As to the kind of experiment: Cholinergic receptor muscarinic 1 (CHRM1) small molecule antagonists, cell-based qHTS assay (AID 1963588). Further: nearly all actives have a fitted effect of over 40% in size. Further: potency means the concentration at half of the fitted maximal effect. In outline: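 CHRM1-CHO calcium-flux assay, antagonist mode. Cells were seeded 18 h, dye-loaded 1 h at 37 C and given compound for 5 min at RT, then acetylcholine was added at 50nM. FDSS fluorescence was read 3 min; 15 concentrations, three runs.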

Experiment [11] shares this target. The experiment is described as follows: Cholinergic receptor muscarinic 1 (CHRM1) small molecule agonists, cell-based qHTS assay (AID 1963589). Further: nearly all actives have a fitted effect of over 35% in size. In outline:
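CHO cells stably expressing human CHRM1 were loaded with calcium dye for 1 h at 37 C, then compound was added in agonist mode. Intracellular calcium fluorescence was followed kinetically at 1 s intervals. Fifteen concentrations were tested in three independent runs.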

Experiment [12] in a line: cAMP Responsive Elements (CRE) small molecule agonists, cell-based qHTS assay (AID 1963590). The method, boiled down:
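CRE-bla HEK 293T cells, 2,000/well in DMEM with 10% dialyzed FBS and 25 mM HEPES, pre-incubated 18 h at 37 C, then exposed to compound 3 h at 37 C. Beta-lactamase reporter read with LiveBLAzer B/G FRET substrate after 2 h at room temperature.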

The nature of experiment [13]: cAMP Responsive Elements (CRE) small molecule antagonists, cell-based qHTS assay (AID 1963591; active means well fitted inhibition curve with a large enough effect in the signal ratio in the repeat runs, not every such curve was filed as active; the % refers to the signal ratio). In outline: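 CRE-bla HEK293T cells plated 18 h, then given compound plus NKH477 at 0.25 uM final for 3 h at 37C. Beta-lactamase reporter read with LiveBLAzer B/G FRET substrate after 2 h at room temperature.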
The target of experiment [14] is Beta-2 adrenergic receptor (Homo sapiens) (UniProt P07550). The experiment is described as follows: Adrenergic beta2 receptor (ADRB2) small molecule antagonists, cell-based qHTS assay (AID 1963592). Further: series mostly up to about 92 µM; nearly all actives have a fitted effect of over 50% in size. The method, boiled down:
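Cells (CHO, stable ADRB2 overexpression) incubated 18-20hr at 37C; compounds added from DMSO; agonist mix (1nM isoproterenol, 100uM IBMX, 25uM Ro-20-1724) added; 0.5hr RT; d2-cAMP and anti-cAMP-cryptate added; 1hr RT; 665/615 nm read.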

Experiment [15] deals with D(2) dopamine receptor (Homo sapiens) (UniProt P14416). The experiment is described as follows: Dopamine D2 receptor (DRD2) small molecule agonists, cell-based qHTS assay (AID 1963594). Further: nearly all actives have a fitted effect of over 35% in size. In outline: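 HEK293 cells stably expressing DRD2 were cultured 24 h at 37 C, then given Ro20-1724 (0.1 mM final) and compounds for 10 min at room temperature. NKH477 (200nM) was then added for 30 min. cAMP was read by HTRF.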

The nature of experiment [16]: G protein-coupled receptor (GPCR) small molecule agonists, calcium flux assay: HEK293 wild type cell line counter screen (AID 1920065). In outline: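 Wild-type HEK293 cells plated 18 h, loaded with calcium dye 1 h at 37 C, then compounds added in agonist mode (ATP as positive control). Kinetic fluorescence Ex/Em 480/540 recorded 3 min at 1 sec intervals; 15 concentrations, triplicate.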

In experiment [17] the target is 5-hydroxytryptamine receptor 2A (Homo sapiens) (UniProt P28223). As to the kind of experiment: 5-hydroxytryptamine receptor 2A (HTR2A) small molecule antagonists, cell-based qHTS assay (AID 1963586). Further: nearly all actives have a fitted effect of over 45% in size. The method, boiled down:
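Antagonist-mode intracellular calcium assay: DOI (4 nM) added after 5 min compound pre-incubation at room temperature to dye-loaded HTR2A-CHO cells. Fluorescence followed for 3 min, sampled every second.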

Experiment [18] deals with Beta-2 adrenergic receptor (Homo sapiens) (UniProt P07550). As to the kind of experiment: Adrenergic beta2 receptor (ADRB2) small molecule agonists, cell-based qHTS assay (AID 1963593).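 Further: CHO cells stably overexpressing human ADRB2.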 The method, boiled down: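 CHO cells stably over-expressing ADRB2 were plated overnight at 37C, then dosed with compounds plus a stimulation mix containing 100uM IBMX and 25uM Ro-20-1724 for 0.5hr at room temperature. cAMP was measured by HTRF competition, 1hr.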

The target in experiment [19] is D(2) dopamine receptor (Homo sapiens) (UniProt P14416). The experiment is described as follows: Dopamine D2 receptor (DRD2) small molecule antagonists, cell-based qHTS assay (AID 1963595; active means well fitted inhibition curve with a large enough effect in the signal ratio in the repeat runs, with a control signal flat; the % refers to the signal ratio; further: potency means the concentration at half of the fitted maximal effect). The method, boiled down: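 Antagonist mode in DRD2-HEK293 cells: after compound addition with 0.1 mM Ro20-1724, cells received quinpirole (12 nM) and NKH477 (200 nM) for 30 min at room temperature; HTRF cAMP read after 1 h detection.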

The target in experiment [20] is 5-hydroxytryptamine receptor 2A (Homo sapiens) (UniProt P28223). The experiment is described as follows: 5-hydroxytryptamine receptor 2A (HTR2A) small molecule agonists, cell-based qHTS assay (AID 1963587). Further: nearly all actives have a fitted effect of over 30% in size. In outline: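 HTR2A-CHO cells, plated 18 h at 37 C/5% CO2, dye-loaded 1 h at 37 C; compounds in DMSO added by pin tool (agonist mode). Intracellular calcium flux read as kinetic fluorescence on FDSS over 2 min at 1 s intervals.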

Structures are written as SMILES. Values joined by “and” are separate entries in the source; they are usually repeats but may differ in a detail not shown here. Equal entries are not always repeated. Records with an inconclusive call do not appear. Where a structure was tested more than once in an assay, its records may differ in their call. Active and inactive are the calls of the source. Unless noted, the call rests on the fitted dose curve.

Muscarinic acetylcholine receptor M1 (Homo sapiens), sequence (P11229 whole entry, looked up): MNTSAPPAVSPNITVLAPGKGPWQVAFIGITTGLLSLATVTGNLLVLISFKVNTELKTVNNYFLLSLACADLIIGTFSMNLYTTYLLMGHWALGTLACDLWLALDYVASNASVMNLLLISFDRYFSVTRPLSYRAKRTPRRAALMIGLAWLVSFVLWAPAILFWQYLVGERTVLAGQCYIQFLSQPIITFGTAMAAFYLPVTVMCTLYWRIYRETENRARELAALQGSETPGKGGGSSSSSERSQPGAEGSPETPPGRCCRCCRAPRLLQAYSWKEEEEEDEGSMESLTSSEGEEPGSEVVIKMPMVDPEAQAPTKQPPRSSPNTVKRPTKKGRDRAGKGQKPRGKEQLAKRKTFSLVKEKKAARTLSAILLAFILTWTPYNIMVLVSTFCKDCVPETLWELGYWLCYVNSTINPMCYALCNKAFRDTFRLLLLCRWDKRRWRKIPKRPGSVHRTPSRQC
D(2) dopamine receptor (Homo sapiens), sequence (P14416 whole entry, looked up): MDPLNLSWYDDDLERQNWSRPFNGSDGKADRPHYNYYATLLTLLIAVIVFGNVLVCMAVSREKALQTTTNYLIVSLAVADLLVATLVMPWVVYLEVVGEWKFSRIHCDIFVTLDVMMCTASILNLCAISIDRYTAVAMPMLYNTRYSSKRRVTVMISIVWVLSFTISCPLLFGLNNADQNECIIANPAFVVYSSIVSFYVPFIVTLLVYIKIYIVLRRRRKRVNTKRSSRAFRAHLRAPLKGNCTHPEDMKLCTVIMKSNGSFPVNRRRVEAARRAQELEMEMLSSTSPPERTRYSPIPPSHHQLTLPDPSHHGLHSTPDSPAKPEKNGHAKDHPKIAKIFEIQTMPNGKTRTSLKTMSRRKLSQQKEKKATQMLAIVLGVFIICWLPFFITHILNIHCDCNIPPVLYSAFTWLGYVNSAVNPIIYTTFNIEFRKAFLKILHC
Gonadotropin-releasing hormone receptor (Homo sapiens), sequence (P30968 whole entry, looked up): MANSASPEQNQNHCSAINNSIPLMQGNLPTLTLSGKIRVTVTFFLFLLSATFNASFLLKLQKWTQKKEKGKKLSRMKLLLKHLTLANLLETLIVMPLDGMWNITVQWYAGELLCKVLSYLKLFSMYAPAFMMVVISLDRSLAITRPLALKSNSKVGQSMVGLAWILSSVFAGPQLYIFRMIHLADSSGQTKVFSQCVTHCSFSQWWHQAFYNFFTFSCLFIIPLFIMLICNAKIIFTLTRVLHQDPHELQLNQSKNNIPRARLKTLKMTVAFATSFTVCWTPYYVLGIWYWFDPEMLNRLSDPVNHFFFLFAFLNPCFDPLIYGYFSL
KiSS-1 receptor (Homo sapiens), sequence (Q969F8 whole entry, looked up): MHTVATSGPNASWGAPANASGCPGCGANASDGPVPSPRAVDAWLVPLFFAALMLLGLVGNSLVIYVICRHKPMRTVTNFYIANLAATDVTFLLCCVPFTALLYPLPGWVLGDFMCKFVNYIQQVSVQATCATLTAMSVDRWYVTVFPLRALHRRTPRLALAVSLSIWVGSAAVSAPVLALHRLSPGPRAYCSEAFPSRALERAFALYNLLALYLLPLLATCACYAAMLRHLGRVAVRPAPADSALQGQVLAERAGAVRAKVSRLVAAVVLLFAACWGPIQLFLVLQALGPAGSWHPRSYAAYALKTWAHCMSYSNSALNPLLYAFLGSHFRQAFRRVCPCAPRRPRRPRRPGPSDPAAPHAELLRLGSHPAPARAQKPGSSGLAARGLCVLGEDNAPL
5-hydroxytryptamine receptor 2A (Homo sapiens), sequence (P28223 whole entry, looked up): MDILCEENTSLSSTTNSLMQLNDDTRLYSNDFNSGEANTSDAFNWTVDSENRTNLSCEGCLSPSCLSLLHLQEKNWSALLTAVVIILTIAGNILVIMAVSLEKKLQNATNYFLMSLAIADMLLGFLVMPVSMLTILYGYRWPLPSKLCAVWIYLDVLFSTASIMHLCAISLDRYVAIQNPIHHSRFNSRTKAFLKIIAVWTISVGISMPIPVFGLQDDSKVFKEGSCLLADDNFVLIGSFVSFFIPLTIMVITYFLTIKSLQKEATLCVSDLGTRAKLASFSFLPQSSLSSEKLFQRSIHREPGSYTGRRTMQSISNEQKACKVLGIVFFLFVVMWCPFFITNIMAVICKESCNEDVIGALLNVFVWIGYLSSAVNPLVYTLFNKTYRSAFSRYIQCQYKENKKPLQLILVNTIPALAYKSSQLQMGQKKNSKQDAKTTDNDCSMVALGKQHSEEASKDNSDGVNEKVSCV
Beta-2 adrenergic receptor (Homo sapiens), sequence (P07550 whole entry, looked up): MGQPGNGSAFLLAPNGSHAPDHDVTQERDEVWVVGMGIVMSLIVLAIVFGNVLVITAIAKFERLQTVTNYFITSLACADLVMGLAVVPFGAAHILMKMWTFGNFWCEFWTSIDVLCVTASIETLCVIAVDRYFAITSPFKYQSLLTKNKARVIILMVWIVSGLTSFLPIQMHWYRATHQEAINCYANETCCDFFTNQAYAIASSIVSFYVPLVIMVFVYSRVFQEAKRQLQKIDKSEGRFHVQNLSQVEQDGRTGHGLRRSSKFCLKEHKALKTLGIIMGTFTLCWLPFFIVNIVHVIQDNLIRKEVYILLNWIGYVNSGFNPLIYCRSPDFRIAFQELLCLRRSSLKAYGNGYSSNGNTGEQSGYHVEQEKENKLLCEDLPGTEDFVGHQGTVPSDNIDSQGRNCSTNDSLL

For `Cc1occc1S`, the Potency result in [1], in experiment [2], in [3], in experiment [4], in [5] and in experiment [6] was “inactive” throughout. Besides, the Potency entry in experiment [7], in experiment [8], in [9], in [10], in experiment [11] and in experiment [12] was “inactive” each time. Moreover, the Potency entry in experiment [13], in experiment [14] and in [15] was “inactive” throughout.
Regarding `CCCCC(CC)COC(=O)CC(C(=O)OCC(CC)CCCC)S(=O)(=O)O` (centres undefined), the Potency was 26.3 µM (active) in [1]; 44 µM (active) and inactive in experiment [6]; 39.2 µM (active) in experiment [8]; “inactive and 61.1 µM (active)” in experiment [19]. The Potency result in experiment [3], in experiment [16], in experiment [4], in experiment [5], in [17] and in experiment [10] was “inactive” each time. The Potency entry in [13], in experiment [14], in experiment [18] and in experiment [15] was “inactive” in each case.
In the case of `O=S(=O)(O)c1ccccc1`, the Potency entry in experiment [1], in experiment [2], in experiment [3], in experiment [7], in experiment [8] and in [17] was “inactive” each time. In addition, the Potency entry in experiment [20], in [10], in experiment [11], in experiment [13], in [14] and in experiment [18] was “inactive” in each case. The Potency entry in experiment [15] and in experiment [19] was “inactive” throughout.
Consider `CCO[Si](OCC)(OCC)c1ccccc1`, for which the Potency result in experiment [1], in experiment [2], in [16], in experiment [4], in [5] and in experiment [6] was “inactive” throughout. In addition, the Potency result in experiment [7], in experiment [8], in [9], in experiment [17], in experiment [20] and in experiment [10] was “inactive” in each case. In addition, the Potency entry in experiment [11], in experiment [12], in experiment [13], in [14], in [18] and in experiment [15] was “inactive” in each case. For the same compound, the Potency result in experiment [19] is “inactive”.
For `CCCC(=O)C(C)=O`, the Potency result in experiment [1], in experiment [2], in [4], in experiment [5], in experiment [6] and in experiment [7] was “inactive” throughout. The Potency entry in experiment [9], in [17], in [10], in experiment [11], in [12] and in experiment [13] was “inactive” in each case. In addition, the Potency entry in experiment [14], in experiment [15] and in [19] was “inactive” in each case.
Turning to `C=CCOC(=O)CCCCCCCC`, the Potency entry in experiment [1], in experiment [3], in experiment [16], in [4], in experiment [5] and in experiment [6] was “inactive” in each case. Also, the Potency entry in experiment [7], in experiment [8], in experiment [9], in [17], in [20] and in experiment [10] was “inactive” each time. Moreover, the Potency entry in experiment [11], in [12], in experiment [13], in [18], in experiment [15] and in [19] was “inactive” in each case.
For `Cc1nc(-c2ccc3c(c2)CCN(CCC2CCC(NC(=O)/C=C/c4ccc(F)cc4)CC2)CC3)no1` (centres undefined), the Potency result in experiment [1], in [3], in experiment [16], in experiment [4], in experiment [5] and in experiment [6] was “inactive” in each case. In addition, the Potency entry in experiment [7], in experiment [8], in experiment [9], in experiment [17], in experiment [20] and in [11] was “inactive” each time. The Potency entry in experiment [12], in experiment [13], in experiment [14], in experiment [18], in [15] and in [19] was “inactive” each time. The Potency in experiment [10] is 0.266 µM (active).
